This is an account of results in PubChem BioAssay AID1021 (Emory University Molecular Libraries Screening Center, 2008).

Structures are written as SMILES. About 2,100 (0.95%) of roughly 220,000 compounds were called active.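 Rule for the calls: active = compounds that cut the binding signal by more than half at the single screening dose; inactive = the rest.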 The full list was thinned out, with actives kept by preference.

Induced myeloid leukemia cell differentiation protein Mcl-1 (Homo sapiens), sequence (Q07820 whole entry, looked up): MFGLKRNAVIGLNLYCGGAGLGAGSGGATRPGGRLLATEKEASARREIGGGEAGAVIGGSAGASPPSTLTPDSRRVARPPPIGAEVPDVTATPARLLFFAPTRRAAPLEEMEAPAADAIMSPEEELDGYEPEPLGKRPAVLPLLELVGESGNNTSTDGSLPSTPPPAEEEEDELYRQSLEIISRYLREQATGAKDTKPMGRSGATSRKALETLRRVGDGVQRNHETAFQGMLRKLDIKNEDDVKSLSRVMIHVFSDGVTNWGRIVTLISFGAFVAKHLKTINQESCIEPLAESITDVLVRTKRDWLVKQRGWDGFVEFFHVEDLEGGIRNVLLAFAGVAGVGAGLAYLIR

The assay concerns the target Induced myeloid leukemia cell differentiation protein Mcl-1 (Homo sapiens) (UniProt Q07820). The assay can be described thus: Mcl-1/Bid binding inhibitors, primary screen, biochemical, TR-FRET, 1536-well (AID 1021).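 Note: His-tagged Mcl-1 with europium anti-His antibody binding Bid BH3 peptide; 0% = Mcl-1 plus peptide wells and 100% = peptide-only wells.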 Conditions: TR-FRET Mcl-1/Bid-Dy647 peptide binding, at 21.7 µM, hits give high values. Background: In TR-FRET formats the signal depends on donor and acceptor labels being close together.
For the compound `O=C(Nc1ccc(Cl)cc1)N1CCc2[nH]c3ccccc3c2C1`, the inhibition (commonly the drop in the measured response relative to a control, in per cent) was 83.8% (active).
The value for `CN=c1scc(-c2cc(OC)ccc2OC)n1/N=C/c1c(C)[nH]c2ccccc12` was 39.1% (inactive); that for `CC(=O)c1nnn(-c2ccc(Cl)cc2C#N)c1C` was 1.84% (inactive).
Under `O=C(Nc1ccc(Br)cn1)C1CCN(S(=O)(=O)c2cccs2)CC1` stands -17.8% (inactive).
Under `CN(NC(=O)C1CC(=O)N(c2ccccc2)C1)C1=NS(=O)(=O)c2ccccc21` (stereo unspecified) stands -8.25% (inactive).
In the case of `COc1cc(C(=S)N2CCOCC2)ccc1O`, the inhibition was -30.2% (inactive).
The value for `CCS(=O)(=O)c1ccc(C(=O)NC)c(Cl)c1Cl` was -26.1% (inactive); that for `O=[N+]([O-])c1cc(Cl)cc(/C=N/NC(=S)Nc2cc(S(=O)(=O)N3CCOCC3)ccc2Cl)c1O` was 91.1% (active).
Under `O=C(CN1CCOCC1)N/N=C/c1ccc(-c2ccc(Br)cc2)o1` stands -11.9% (inactive); under `Cc1cccc(N2Cc3ccccc3C2=NC(=O)c2ccc(Cl)nc2)c1`, -35.5% (inactive).
Under `COc1cc(S(=O)(=O)N(Cc2cccs2)C2CC2)ccc1-n1cnnn1` stands 1.4% (inactive); under `Cc1nn(Cc2ccccc2)c2c1C(c1ccccc1)C(C#N)=C(N)O2` (stereo unspecified), -17.5% (inactive).
For `O=C(O)CSc1nnc(-c2ccc3c(c2)OCO3)n1-c1ccccc1`, the inhibition was -2.66% (inactive).
Under `C=CCN(c1ccccc1C(=O)NCC(=O)OCC)S(=O)(=O)c1ccc(C)cc1` stands -11.3% (inactive).
`O=c1[nH]c2cccnc2n1-c1ccc([N+](=O)[O-])cc1`: the inhibition was -13.5% (inactive).
Consider `CCOC(=O)c1c(NC(=S)NC(=O)c2ccco2)sc2c1CCCC2`, for which the inhibition was 61.4% (active).
Turning to `COc1ccc(N2C(=O)C3CCCN3C2c2cccc(OC)c2)cc1` (stereo unspecified), the inhibition is -26.8% (inactive).
Under `CCOC(=O)CNC(=O)CSc1nnc(COc2ccc(Cl)cc2)n1CC` stands 59% (active); under `CCNC(=S)N1CCN(c2ncccn2)CC1`, -29.3% (inactive).
Under `Cc1ccc(NNC(=O)C2CCC2)cc1C` stands -13% (inactive); under `CC(=O)NC(CC(=O)O)c1ccc(F)cc1` (stereo unspecified), -2.56% (inactive).
The value for `COC(=O)CN1C(C)=Nc2ccc(Br)cc2C1c1ccccc1` (stereo unspecified) was 67.2% (active); that for `CCN(CC)c1ccc(NC(=O)C2CCC(CNc3c(N4CCCC4)c(=O)c3=O)CC2)c(C)c1` (stereo unspecified) was -70.9% (inactive); that for `O=C(NCc1ccco1)c1nn2cccnc2c1Cl` was -10.8% (inactive).
As to `COCCCNc1nc2c(-c3cccc(C(F)(F)F)c3)nnn2c2ccccc12`, the inhibition is -13.1% (inactive).
The value for `COc1ccccc1-n1cn[nH]c1=S` was -143% (inactive); that for `CCCCCC(=O)Nc1ccc(-c2cn3cccnc3n2)cc1` was -4.56% (inactive).
The value for `CCOC(=O)N1CCN(Cc2nc(Cc3cccc(C(F)(F)F)c3)no2)CC1` was -53% (inactive); that for `Cc1ccsc1/C=C1\SC(N2CCOCC2)=NC1=O` was -15.9% (inactive).
The value for `CCOC(=O)c1cc2c(=O)[nH]c(C(Cl)(Cl)Cl)nc2o1` was 52% (active); that for `CC(=O)Nc1cccc(/C(C)=N/NC(=O)c2ccccc2Cl)c1` was -9.47% (inactive); that for `CCOC(=O)c1c(NC(=S)NC)sc2c1CCCC2` was -22.5% (inactive).
`Cc1nn(-c2ccccc2)c2c1C(c1ccc(F)cc1)C(C#N)=C(N)O2` (stereo unspecified): the inhibition was -9.94% (inactive).
Under `COC(=O)[C@H](CC(C)C)NC(=O)N1CCCCC1C` (stereo partly specified) stands -3.65% (inactive); under `CCn1c(SCC(=O)NCc2ccco2)nnc1-c1ccc(N)cc1`, 75.2% (active).
Under `O=S(=O)(c1cccc(-c2nnc3n2CCCCC3)c1)N1CCOCC1` stands -26.9% (inactive); under `COc1ccc(-n2c(C)nc3c(cnn3-c3ccccc3)c2=O)cc1`, -3.33% (inactive).
The value for `CCOc1ccc(N=C2NC(=O)S/C2=C\c2ccc(O)cc2)cc1` was 85.2% (active); that for `O=C1NNC(c2ccccc2)=N/C1=C\c1ccc(Cl)cc1` was -13.5% (inactive).
Take `N#CCCCn1c(O)c(N=NC(=O)C(O)c2ccccc2)c2ccccc21` (stereo unspecified): the inhibition was -13.3% (inactive).
The value for `Cn1c(=O)n(C)c2cc(C(=O)Nc3ccc4c(c3)OCO4)ccc21` was -32.5% (inactive); that for `COc1ccccc1NC(=O)/C=C/C(=O)O` was -31.9% (inactive).
The value for `O=C(Nc1ccc2c(c1)C(=O)OC2)Nc1cccc2ccccc12` was -19.5% (inactive); that for `CC1COc2ccccc2N1C(=O)c1cccnc1Cl` (stereo unspecified) was -17.1% (inactive).
Under `CN(C)/C(CN1CCCCC1)=C1\N=C(c2ccccc2)OC1=O` stands 65.5% (active); under `CCNC(=O)NC(=O)C(C)OC(=O)C1CCN(S(=O)(=O)c2ccccc2F)CC1` (stereo unspecified), -21.6% (inactive); under `Cc1cc(F)ccc1NC(=O)C(C)n1c2ccccc2c2nc(=O)cc(C)n21` (stereo unspecified), -4.95% (inactive).
Consider `O=C(O)CSCC(=O)Nc1cccc(C(F)(F)F)c1`, for which the inhibition was -0.04% (inactive).
Under `Fc1ccc(NC(=S)N2CCc3[nH]c4ccccc4c3C2)cc1` stands -6.12% (inactive).
The value for `CC(C)n1c(=O)[nH]c2cc(C(=O)Nc3ccccc3)ccc21` was -10.9% (inactive); that for `Cc1cccc(NC(=O)c2cc(N3C(=O)CCC3=O)ccc2Cl)n1` was 69.1% (active).
Under `Nc1nnn(CC(=O)N/N=C/c2ccccc2)n1` stands -50.3% (inactive); under `[O-][N+]12CCCCC1CCCC2CO` (stereo unspecified), -0.58% (inactive); under `COc1ccc2nc(Nc3nc4cc5c(cc4s3)OCCO5)sc2c1`, -62.6% (inactive).
For `O=c1c2[nH]c3ccc(Cl)cc3c2ncn1Cc1ccccn1`, the inhibition was 10.2% (inactive).
Turning to `O=C(OCc1nc2ccccc2[nH]1)C1CCCCC1`, the inhibition was -17.4% (inactive).
Under `CS(=O)(=O)N(CC(=O)NC1CCCC1)Cc1ccc(F)cc1` stands -0.58% (inactive).
The value for `COC(=O)CN1C(=O)C(O)=C(C(C)=O)C1c1ccc([N+](=O)[O-])cc1` (stereo unspecified) was -31.9% (inactive).
The value for `CC(=O)Nc1cc(C(=O)O)ccc1S(=O)(=O)c1ccc(Cl)cc1` was 83% (active); that for `Cc1ccc2[nH]c3c(=O)n(Cc4ccccn4)cnc3c2c1` was 14.7% (inactive).
On to `Cc1ccc2c(c1)C1CN(C)CCC1N2C(=S)Nc1ccc(OC(F)F)cc1` (stereo unspecified), for which the inhibition is -15.3% (inactive).
The value for `CC/S(CC1CC1(Cl)Cl)=N\S(=O)(=O)c1ccc(C)cc1` (stereo unspecified) was -4.99% (inactive); that for `Cc1ccc(COc2ccc(C(=O)NN)cc2)cc1` was 67.1% (active); that for `CCOC(=O)CNC(=O)CSc1nnc(-c2cccc(OC)c2)n1CC` was -3.85% (inactive).
The value for `Cc1cc(C)n(CC(C)NCc2c(C(=O)N3CCOCC3)nc3c(C)cccn23)n1` (stereo unspecified) was -17.6% (inactive); that for `CN(C)/C=C(/C(=O)c1ccccc1Cl)S(C)(=O)=O` was -0.7% (inactive).
Under `Cc1ccc(S(=O)(=O)/N=S(\C)C(C)C)cc1` (stereo unspecified) stands 89.4% (active); under `CCOc1cc2c(cc1OCC)C(C(=O)O)C(c1ccc(OC)c(O)c1)N(C)C2=O` (stereo unspecified), -21.7% (inactive); under `COc1cc(OC)cc(C(=O)Nc2ccc(S(=O)(=O)Nc3cc(C)on3)cc2)c1`, -2.64% (inactive).
On to `O=C(O)c1ccc(/C=N/Nc2nc(N3CCCCC3)nc(N3CCCCC3)n2)cc1`, for which the inhibition was 5.5% (inactive).
The value for `Cc1nn(-c2ccccc2)c2c1C(c1cccc([N+](=O)[O-])c1)N(c1ccccc1)C(=O)N2` (stereo unspecified) was -12.3% (inactive); that for `CCOC(=O)N1CCN(C(=O)c2ccc(S(=O)(=O)c3ccc(C)cc3)c(NC(C)=O)c2)CC1` was -11.4% (inactive).
Under `O=C(CN1CCN(Cc2ccccc2)CC1)NC(c1ccccc1)c1ccccc1` stands 26.9% (inactive); under `N#CCC(=O)N/N=C/c1cn(Cc2ccc3ccccc3c2)c2ccccc12`, 25.7% (inactive).
With `CCOc1ccc(N=C2SC(C(=O)O)CC(=O)N2C)cc1` (stereo unspecified), the inhibition is 3.39% (inactive).
On to `c1ccc(CSc2nnc(-c3ccco3)c(-c3ccco3)n2)cc1`, for which the inhibition is 91.7% (active).
The value for `CC(=O)Nc1ccc(N2C(=O)C3C4CC(=O)C(c5ccccc54)C3C2=O)cc1` (stereo unspecified) was -11.5% (inactive); that for `COc1ccc(C(=O)NNS(=O)(=O)c2ccc(C)cc2)cc1` was -16.3% (inactive); that for `O=C(Oc1cccnc1)c1cc2ccccc2oc1=O` was 19.8% (inactive).
The value for `CCCCN1CCNC1=S` was -29.5% (inactive); that for `O=C(Nc1ccc2c(c1)OCO2)c1ccc(N2C(=O)c3ccccc3C2=O)cc1` was 56.4% (active); that for `COc1ccc(N2CCN(C(=O)COc3ccc4c(C)cc(=O)oc4c3)CC2)cc1` was -16.1% (inactive).
Under `Nc1nc(SCc2ccccc2Cl)n[nH]1` stands -6.93% (inactive); under `CCN1C(=O)/C(=c2\s/c(=C3\Sc4ccccc4N3C)c(=O)n2C)N(C)C1=S`, 79.2% (active); under `CCN(CC)S(=O)(=O)c1ccc(N2CCCC2)c(NS(=O)(=O)c2cccs2)c1`, -28.4% (inactive).
Turning to `O=[N+]([O-])c1cc(Br)c(O)c(/C=N/Nc2nc3ccccc3s2)c1`, the inhibition was 85.8% (active).
The value for `COc1ccc(N2C(=O)C3CCCN3C2c2cc(OC)c(OC)cc2OC)cc1` (stereo unspecified) was -12.4% (inactive).
As to `COc1ccc(OC)c(Nc2nc3ccccc3n3cnnc23)c1`, the inhibition is -7.62% (inactive).
Under `CCOC(=O)c1c(NC(=S)Nc2ccccc2C)sc2c1CCC2` stands -25.3% (inactive); under `O=C(O)CCn1cc(/C=C/C(=O)c2ccc(Cl)cc2)c(-c2cccc(Br)c2)n1`, 69.2% (active).
Turning to `CCO[C@@H]1OC(C(=O)NCc2nc3ccccc3[nH]2)=C[C@H](C2CCCCC2)[C@H]1CCCO`, the inhibition is 5.02% (inactive).
